SMILES strings stand for the structures. Records with an inconclusive call do not appear. Values without a mark were called inactive. Active and inactive are the calls of the source. The call rests on the fitted dose curve; in most records, active means well fitted curve in the direction sought with a large enough effect; inconclusive means small, poorly fitted or top-dose-only effect, or another doubt; inactive means no such curve, though single readings can be large; an effect the other way counts as inactive or inconclusive.

32 compounds from PubChem BioAssay (NCATS) can be followed below.

The nature of assay [1]: Quantitative highthroughput screen to assess conditional lethalithy of NOMO1 cells grown in RPMI1640 with dialyzed fetal bovine serum (RPMI+ds) (AID 1963877). Further: nearly all actives have a fitted effect of over 30% in size. Further: potency means the concentration at half of the fitted maximal effect.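 On Viability: series mostly up to about 46 µM; 100% = DMSO control wells and 0% = empty wells.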 A digest of the protocol:
(§1)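 Each medium arm—HPLM with 10% dialyzed FBS, or RPMI1640 with 5 mM glucose and 10% untreated or dialyzed FBS—was screened against an 11-point, 3-fold compound titration for 48 h at 37 °C, with CellTiter-Glo luminescence as endpoint.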

Assay [2] in a line: Quantitative highthroughput screen to assess conditional lethalithy of NOMO1 cells grown in Human Plasma-Like Medium with dialyzed fetal bovine serum (HPLM+ds) (AID 1963878). Further: nearly all actives have a fitted effect of over 35% in size. Further: potency means the concentration at half of the fitted maximal effect.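 On Viability: 100% = DMSO wells and 0% = empty wells on each plate.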 A digest of the protocol: as §1
The nature of assay [3]: Quantitative highthroughput screen to assess conditional lethalithy of SEM cells grown in Human Plasma-Like Medium with dialyzed fetal bovine serum (HPLM+ds) (AID 1963882). Further: nearly all actives have a fitted effect of over 35% in size. Further: potency means the concentration at half of the fitted maximal effect. On Viability: series mostly up to about 46 µM. In short, it runs like this:
as §1

Assay [4] in a line: Quantitative highthroughput screen to assess conditional lethalithy of SEM cells grown in RPMI1640 with dialyzed fetal bovine serum (RPMI+ds) (AID 1963884). Further: nearly all actives have a fitted effect of over 35% in size. Further: potency means the concentration at half of the fitted maximal effect.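 On Viability: series mostly up to about 46 µM; 100% = DMSO control wells and 0% = empty wells without cells.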 A digest of the protocol:
as §1

Assay [5] can be described thus: Viability qHTS for spleen associated tyrosine kinase inhibitor (SYKi) drug resistant MV4-11 cells (AID 1963824). Further: nearly all actives have a fitted effect of over 35% in size. Further: potency means the concentration at half of the fitted maximal effect. A digest of the protocol: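 SYK inhibitor-resistant MV4-11 AML cells, 500 per well, added to predispensed compounds and incubated 72 hr at 37 C, 5% CO2. Viability measured by CellTiter-Glo luminescence after 10 min at room temperature.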
Background: In qHTS, concentration-response curves come from the screen itself.

Assay [6] in a line: Cellular viability qHTS for adrenocortical cancer (ACC) cell line NCI-H295R (AID 1963990). Further: nearly all actives have a fitted effect of over 60% in size. Further: potency means the concentration at half of the fitted maximal effect. A digest of the protocol:
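Luminescent ATP read-out (CellTiter-Glo, 20 min RT) after 48 h drug exposure of NCI-H295R cells; a titration up to 46 uM final. Data normalized to doxorubicin (100% inhibition) and DMSO (0%); 4-parameter fit gives IC50, max response.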

Assay [7] can be described thus: Quantitative highthroughput screen to assess conditional lethalithy of NOMO1 cells grown in RPMI1640 with untreated serum (RPMI+s) (AID 1963876). Further: nearly all actives have a fitted effect of over 35% in size. Further: potency means the concentration at half of the fitted maximal effect.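 On Viability: 100% = DMSO wells and 0% = empty wells without cells.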 A digest of the protocol: as §1
The nature of assay [8]: Quantitative highthroughput screen to assess conditional lethalithy of P12 Ichikawa cells grown in Human Plasma-Like Medium with dialyzed fetal bovine serum (HPLM+ds) (AID 1963879). Further: nearly all actives have a fitted effect of over 35% in size. Further: potency means the concentration at half of the fitted maximal effect. On Viability: series mostly up to about 46 µM. To be noted: Potency: viability. In short, it runs like this:
as §1

Assay [9] can be described thus: Cellular viability qHTS for adrenocortical cancer (ACC) cell line SW-13 (AID 1963989).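 Further: cells grown in serum-free medium with ITS supplement; on the % scale 0 is the no-effect control and ±100 the full control effect; nearly all actives have a fitted effect of over 65% in size.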 To be noted: SW-13 ACC cells viability, CellTiter-Glo, 48 h; activity (max response): hits give low values. A digest of the protocol:
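SW-13 cells in ITS-supplemented serum-free DMEM were plated overnight, then exposed for 48 h at 37C to compound titrations (up to 46 uM final). Viability was read by CellTiter-Glo luminescence; four-parameter logistic fits gave IC50 and efficacy.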

The nature of assay [10]: Quantitative highthroughput screen to assess conditional lethalithy of P12 Ichikawa cells grown in RPMI1640 with dialyzed fetal bovine serum (RPMI+ds) (AID 1963880). Further: nearly all actives have a fitted effect of over 35% in size. Further: potency means the concentration at half of the fitted maximal effect.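 On Viability: 100% = DMSO wells and 0% = empty wells on each plate.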 To be noted: Potency: P12-Ichikawa viability. A digest of the protocol: as §1
Assay [11] can be described thus: Quantitative highthroughput screen to assess conditional lethalithy of P12 Ichikawa cells grown in RPMI1640 with untreated serum (RPMI+s) (AID 1963881). To be noted: Potency: viability. A digest of the protocol:
as §1

The nature of assay [12]: Quantitative highthroughput screen to assess conditional lethalithy of SEM cells grown in RPMI1640 with unreated serum (RPMI+s) (AID 1963883). Further: nearly all actives have a fitted effect of over 35% in size. Further: potency means the concentration at half of the fitted maximal effect.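 On Viability: 100% = DMSO wells and 0% = empty wells without cells.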 In short, it runs like this: as §1

For the compound `CC[C@H]1C=CC=CC[C@@H](C)[C@H](O)[C@@](C)(O)C(=O)[C@@H](C)[C@H](O)[C@@H](C)C(=O)[C@@H](C)[C@H](O)[C@@H](C)C=CC(=O)O[C@@H]2[C@@H](C)[C@H](CC1)O[C@]1(CC[C@H](C)[C@H](C[C@@H](C)O)O1)[C@H]2C`, the Potency in assay [1] was 4.69 µM (active); in assay [2], 2.64 µM (active); in [3] it was 5.9 µM (active); in assay [4] it was 4.69 µM (active).

As to `COc1cccc(C(=O)CCN[C@@H](C)[C@H](O)c2ccccc2)c1`, the Potency entry in assay [5] is “inactive”. Moreover, in assay [6], the Potency is 25.9 µM (active).

For `CCCOC(=O)c1cncn1C(C)c1ccccc1` (stereo not drawn), the Potency result in [5] and in assay [6] was “inactive” in each case.

On to `CC(N[C@H]1C[C@H]1c1ccccc1)c1ccc2c(c1)OCCO2` (stereo partly drawn), for which the Potency entry in assay [7] and in assay [8] was “inactive” throughout.

As to `Cc1cc(O)ccc1Cl`, the Potency result in [5] and in assay [6] was “inactive” in each case. Further, in assay [9], the activity (max response) was 10.8%.

On to `CN(C)C(=S)SSC(=S)N(C)C`, for which the Potency was 4.73 µM (active) in assay [5] and 25.9 µM (active) in [6].

`C[C@]12CC[C@H]3[C@@H](CCC4=CC(=O)CC[C@@]43C)[C@H]1CC[C@H]2O`: the Potency result in assay [1], in assay [2], in [10] and in assay [3] was “inactive” each time.

For `C[C@]12CC[C@H]3[C@@H](CCC4=CC(=O)CC[C@@]43C)[C@@H]1CC[C@@H]2C(=O)O`, the Potency result in assay [5] and in assay [6] was “inactive” throughout. Besides, in assay [9], the activity (max response) was 11.4%.

For `C[C@]12CCC(=O)C(O)=C1CC[C@@H]1[C@H]3CCC(=O)[C@@]3(C)CC[C@@H]12`, the Potency entry in [7], in assay [2], in assay [10], in assay [11] and in assay [3] was “inactive” each time.

Consider `C[C@H](Nc1ncnc2nc[nH]c12)c1nc2ccc(F)cc2c(=O)n1-c1ccccc1`, for which the Potency in assay [5] was 0.651 µM (active). Moreover, in assay [9], the activity (max response) was -19.1%. For the same compound, in assay [6], the Potency entry is “inactive”.

Regarding `CC1=NN=C(c2ccc(N)cc2)c2cc3c(cc2C1)OCO3`, the Potency entry in assay [7], in [2] and in assay [3] was “inactive” each time.

Regarding `C[C@]12CC[C@H](O)CC1=CC[C@H]1[C@H]3CCC(=O)[C@@]3(C)CC[C@@H]12`, the Potency result in assay [1], in assay [2], in assay [8], in assay [12] and in assay [4] was “inactive” each time.

Turning to `N#Cc1nn(-c2c(Cl)cc(C(F)(F)F)cc2Cl)c(N)c1S(=O)C(F)(F)F` (stereo not drawn), the Potency in [5] is 10.6 µM (active); in assay [6], 2.59 µM (active).

As for `C[C@H](N)C(=O)c1ccccc1`, the Potency result in assay [5] and in assay [6] was “inactive” in each case. Besides, the activity (max response) in assay [9] was -8.86%.

Take `CC1(C)C(C=C(Cl)Cl)C1C(=O)OC(C#N)c1cccc(Oc2ccccc2)c1` (stereo not drawn): the Potency result in assay [5] and in [6] was “inactive” throughout. Further, in assay [9], the activity (max response) is 4.33%.

For `CCO[C@H]1O[C@@H]2OC3(C)CC[C@H]4[C@H](C)CC[C@@H]([C@H]1C)[C@@]24OO3`, the Potency in assay [5] is 2.99 µM (active). Also, the Potency entry in assay [6] is “inactive”.

For `C[C@]12Cc3nonc3C[C@@H]1CC[C@@H]1[C@@H]2CC[C@@]2(C)[C@H]1CC[C@]2(C)O`, the Potency in assay [5] is 16.8 µM (active); in [6], 23.1 µM (active).

`CCN1C[C@]2(OC(=O)c3ccccc3NC(C)=O)CC[C@H](OC)[C@@]34[C@H]5CC6[C@@H](OC)C[C@](O)(C(C[C@@H]23)[C@@H]14)[C@@]5(O)[C@@H]6OC`: the Potency result in assay [7], in [1], in assay [2], in [8], in assay [3] and in [4] was “inactive” throughout. In assay [6], the Potency result was “inactive”.

Turning to `O=C(NCC1CCOCC1)c1cnc(Nc2ccc(Cl)cc2Cl)nc1C(F)(F)F`, the Potency entry in assay [7], in assay [1], in [2], in [8], in assay [10] and in assay [3] was “inactive” each time. Further, the Potency entry in assay [6] is “inactive”. Also, the activity (max response) in [9] was -11.7%.

Take `NC1CC1c1ccccc1` (stereo not drawn): the Potency entry in assay [7], in assay [8] and in assay [10] was “inactive” in each case.

On to `CC(=O)O[C@@]12CO[C@H]1C[C@H](O)[C@@]1(C)C(=O)[C@H](O)C3=C(C)[C@@H](O)C[C@@](O)([C@@H](OC(=O)c4ccccc4)[C@@H]21)C3(C)C`, for which the Potency was 14.8 µM (active) in assay [7], 10.5 µM (active) in assay [8] and 11.8 µM (active) in [10].

As for `COc1ccc2c(c[n+](C)c3c4cc5c(cc4ccc23)OCO5)c1OC`, the Potency in assay [8] is 16.6 µM (active); in assay [12] it was 8.33 µM (active); in assay [4], 9.35 µM (active).

As for `Cc1c(N)nc([C@H](CC(N)=O)NC[C@@H](N)C(N)=O)nc1C(=O)N[C@H](C(=O)N[C@@H](C)[C@H](O)[C@@H](C)C(=O)N[C@@H](C(=O)NCCc1nc(-c2nc(C(=O)NCCC[S+](C)C)cs2)cs1)[C@@H](C)O)C(O[C@H]1O[C@H](CO)[C@H](O)[C@@H](O)[C@@H]1O[C@H]1O[C@H](CO)[C@@H](O)[C@H](OC(N)=O)[C@H]1O)c1cnc[nH]1` (stereo partly drawn), the Potency was 0.935 µM (active) in assay [2] and 4.18 µM (active) in assay [4].

Take `CC(C)CC(N(C)C)C1(c2ccc(Cl)cc2)CCC1` (stereo not drawn): in assay [2], the Potency entry was “inactive”. For the same compound, in [9], the activity (max response) was -12.4%.

Regarding `CN(C)CCN(C)CCc1ccc(Cl)c(Cl)c1`, the Potency result in [2], in [8], in assay [10], in assay [11] and in assay [6] was “inactive” each time. The activity (max response) in [9] was -5.37%.

Turning to `CC(O)=C(C#N)C(=O)Nc1cc(Br)ccc1Br`, the Potency result in [8] and in [10] was “inactive” throughout.

Take `O=C1C=CC[C@@H]2[C@H]3CCCN4CCC[C@@H](CN12)[C@@H]34`: the Potency result in assay [2], in assay [3], in assay [4] and in assay [6] was “inactive” throughout. In addition, the activity (max response) in assay [9] was -3.97%.

With `O=C(O)CNC(=O)c1c(O)c2ccccc2n(Cc2ccccc2)c1=O`, the Potency result in [2], in assay [3], in assay [12] and in [4] was “inactive” each time. Further, the activity (max response) in assay [9] is 3.51%.

For `CC(=O)OCC1=C(C(=O)O)N2C(=O)[C@@H](N)[C@@H]2SC1`, in assay [8], the Potency is 1.48 µM (active). In [3], the Potency result was “inactive”.

With `CC(=Cc1csc(C)n1)[C@@H]1C[C@H]2O[C@@H]2CCC[C@H](C)[C@@H](O)[C@@H](C)C(=O)C(C)(C)[C@@H](O)CC(=O)O1`, the Potency result in assay [8] and in assay [12] was “inactive” each time.

As to `C[C@](O)(CS(=O)(=O)c1ccc(F)cc1)C(=O)Nc1ccc(C#N)c(C(F)(F)F)c1`, the Potency result in assay [8], in assay [11], in [3] and in assay [12] was “inactive” throughout.

Turning to `O=[N+]([O-])c1ncc[nH]1`, the Potency entry in [8], in [10], in assay [3] and in assay [4] was “inactive” each time.
